Where “and” joins values, the source holds several entries; their conditions need not be identical. Equal entries are not always repeated. Inconclusive results are not listed. Calls of active or inactive are those of the source. Unless noted, calls follow the shape of the dose curve; as a rule, active = well fitted curve in the direction sought with a large enough effect; inconclusive = small, poorly fitted or top-dose-only effect, or another doubt; inactive = no such curve, though single readings can be large; an effect the other way counts as inactive or inconclusive.
Experiments:
[1] = target: Alpha-galactosidase A (Homo sapiens) (UniProt P06280); assay: Counterscreen for Glucocerebrosidase Inhibitors: qHTS Assay for Human alpha-Galactosidase at pH 4.5 (AID 992); also: 0% is about no effect
Alpha-galactosidase A (Homo sapiens), sequence (P06280 whole entry, looked up): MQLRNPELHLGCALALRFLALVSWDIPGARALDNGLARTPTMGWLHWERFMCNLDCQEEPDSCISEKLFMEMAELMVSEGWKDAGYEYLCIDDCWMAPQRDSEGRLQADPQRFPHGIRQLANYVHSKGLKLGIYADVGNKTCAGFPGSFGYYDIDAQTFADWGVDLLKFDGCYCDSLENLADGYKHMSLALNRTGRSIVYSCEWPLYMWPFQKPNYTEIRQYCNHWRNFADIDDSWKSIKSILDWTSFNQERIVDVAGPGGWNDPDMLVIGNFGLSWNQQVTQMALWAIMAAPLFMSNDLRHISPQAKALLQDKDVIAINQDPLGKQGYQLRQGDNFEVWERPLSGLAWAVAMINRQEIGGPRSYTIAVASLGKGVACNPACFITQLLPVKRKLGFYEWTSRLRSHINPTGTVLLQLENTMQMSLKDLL
How it was run: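 Each compound is preincubated briefly with 2 nM enzyme before substrate addition (80 uM); plates then sit 20 min at ambient temperature, are quenched with 1M NaOH/1M glycine, and read fluorometrically.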

[2] = target: alpha-glucosidase (Oryza sativa, rice) (UniProt Q653V4); assay: Counterscreen for Glucocerebrosidase Inhibitors: qHTS Assay for Rice alpha-Glucosidase at pH 5.0 (AID 997);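 also: 0% = full activity with enzyme and -100% = basal without enzyme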
How it was run: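 Endpoint fluorogenic assay at pH 5.0: compounds (0.7 nM to 77 uM) titrated against 4 nM rice enzyme and 400 uM 4-MU-alpha-glucoside for 20 min at room temperature; NaOH/glycine stop, read ex 365/em 440 nm, Hill-fitted AC50.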

[3] = qHTS Assay for Lipid Storage Modulators (AID 1519; calls by dose curve; as to activity change, negative = inhibition: % is scaled to controls: 0 for no effect and ±100 for the full control effect); settings: Drosophila S3 cells, BODIPY lipid droplet/cell ratio, laser cytometry, cells loaded with oleic acid
How it was run: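 Cells seeded at 5,000 per well were treated with compounds over a concentration series and loaded with oleic acid (400 uM, as added). Lipid droplet fluorescence (488 nm excitation, 500-530 nm channel) was read by laser-scanning cytometry and normalized to 20 uM Triacsin C.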

[4] = target: DNA repair nuclease/redox regulator APEX1 (Homo sapiens) (UniProt P27695); assay: qHTS Validation Assay for Inhibitors of the Human Apurinic/apyrimidinic Endonuclease 1 (APE1) (AID 1705; also: potency is read from the fitted curve at half-maximal effect;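 as to activity change, negative = inhibition: TAMRA fluorescence gain over two minutes as APE1 cuts a quenched THF abasic duplex; % is scaled to controls: 0 for no effect and ±100 for the full control effect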)
DNA repair nuclease/redox regulator APEX1 (Homo sapiens), sequence (P27695 whole entry, looked up): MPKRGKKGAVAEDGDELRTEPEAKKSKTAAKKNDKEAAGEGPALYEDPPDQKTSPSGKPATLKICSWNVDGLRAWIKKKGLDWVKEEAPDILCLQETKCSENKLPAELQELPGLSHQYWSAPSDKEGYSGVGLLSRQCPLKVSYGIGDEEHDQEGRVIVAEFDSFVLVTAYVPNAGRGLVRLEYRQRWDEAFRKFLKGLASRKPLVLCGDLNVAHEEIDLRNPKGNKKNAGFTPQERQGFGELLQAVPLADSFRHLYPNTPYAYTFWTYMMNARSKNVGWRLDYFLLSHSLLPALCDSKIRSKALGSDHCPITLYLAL
How it was run: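 Endonuclease activity of human APE1 is followed as dequenching when the enzyme incises a tetrahydrofuran abasic site in a short duplex labelled 5'-TAMRA/3'-BHQ-2 (50 nM final), after 15 min enzyme–compound preincubation at room temperature.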

[5] = Counterscreen for APE1 Inhibitors: Fluorescent Dye Displacement Validation Assay (AID 1707);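 also: plate controls were ThO with dsDNA and no compound for no effect and ThO without dsDNA for full effect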
How it was run: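 Loss of Thiazole Orange fluorescence marks promiscuous DNA binders. The dye (250 nM) is mixed with 50 nM abasic-site dsDNA in pH7.5 Tris buffer containing MgCl2, then compounds are added and emission is read once.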

[6] = target: Endonuclease 4 (Escherichia coli (strain K12)) (UniProt P0A6C1); assay: Counterscreen for APE1 Inhibitors: qHTS Validation Assay for Inhibitors of Endonuclease IV (AID 1708); also: % is scaled to controls: 0 for no effect and ±100 for the full control effect
How it was run: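 Enzyme (2 nM) + compound, 15 min RT; add 50 nM TAMRA/BHQ-2 THF-site dsDNA; kinetic read ex525/em598, 3 reads/60 s; activity = read 3 − read 1. Buffer Tris pH 7.5, 50 mM NaCl, 2 mM MgCl2, DTT, Tween-20.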

[7] = qHTS for differential inhibitors of proliferation of Plasmodium falciparum line 7G8 (AID 1815);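 also: parasite growth measured after three days of incubation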; also: potency is read from the fitted curve at half-maximal effect;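 as to activity change, negative = inhibition: plate controls were vehicle wells for no effect and reference inhibitor wells for full effect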
[8] = qHTS for differential inhibitors of proliferation of Plasmodium falciparum line GB4 (AID 1816); settings: Potency: Plasmodium falciparum GB4 proliferation inhibition;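 also: parasite growth measured after 72 h incubation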; also: potency is read from the fitted curve at half-maximal effect;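 as to activity change, negative = inhibition: 0% = vehicle DMSO and -100% = reference inhibitor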
[9] = qHTS for differential inhibitors of proliferation of Plasmodium falciparum line 3D7 (AID 1876); also: potency is read from the fitted curve at half-maximal effect
[10] = qHTS for differential inhibitors of proliferation of Plasmodium falciparum line D10 (AID 1877);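 also: parasites grown with compound for 72 h before DNA staining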; also: potency is read from the fitted curve at half-maximal effect;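 as to activity change, negative = inhibition: plate controls were vehicle wells for no effect and reference inhibitor wells for full effect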
[11] = qHTS for differential inhibitors of proliferation of Plasmodium falciparum line HB3 (AID 1886); settings: Potency: Plasmodium falciparum HB3 proliferation inhibition;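 also: parasites grown with compound for 72 h before SYBR Green readout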; also: potency is read from the fitted curve at half-maximal effect;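 as to activity change, negative = inhibition: plate controls were vehicle for no effect and reference inhibitor for full effect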
[12] = qHTS for differential inhibitors of proliferation of Plasmodium falciparum line W2 (AID 1883); settings: Potency: Plasmodium falciparum W2 proliferation inhibition;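 also: parasites grown with compound for 72 h before lysis and staining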; also: potency is read from the fitted curve at half-maximal effect;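 as to activity change, negative = inhibition: 0% = vehicle wells and -100% = control inhibitor wells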
[13] = qHTS for differential inhibitors of proliferation of Plasmodium falciparum line Dd2 (AID 1882); settings: Potency: Plasmodium falciparum Dd2 proliferation inhibition;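 also: plate controls were DMSO vehicle for no effect and 0.29 µM artemisinin for full effect; nearly all actives have a fitted effect of over 65% in size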
How it was run: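 SYBR Green DNA fluorescence (ex 485, em 535 nm) after overnight lysis quantifies parasite growth; compound exposure lasted 72 h at 37 C on infected red cells at 2.5% hematocrit, 0.3% parasitemia (final). Artemisinin 0.29 uM and vehicle wells define normalization.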

[14] = Cell Viability - LYMP2-022 (AID 987);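 also: 0% = DMSO alone and full effect = tetraoctylammonium bromide at 92 µM; nearly all actives have a fitted effect of over 55% in size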
How it was run: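 Cytotoxicity read as decreased cellular ATP (CellTiter-Glo luminescence, 30 min room temperature) after 24 hours compound exposure of 2500 lymphoblastoid LYMP2-022 cells/well at 37 C. Concentration-response data fitted with standard Hill equation for AC50.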

[15] = Cell Viability - LYMP2-024 (AID 988);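 also: plate controls were DMSO only for no effect and 92 µM tetraoctylammonium bromide for full effect; nearly all actives have a fitted effect of over 60% in size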
How it was run: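 Cytotoxicity was taken as a decrease in ATP (CellTiter-Glo luminescence) after 24 hr compound exposure at 37 C of LYMP2-024 lymphoblastoid cells, 2500 cells/well. Concentration-response data were fitted to the Hill equation to give AC50.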

[16] = Cell Viability - LYMP2-026 (AID 989); also: % is scaled to controls: 0 for no effect and ±100 for the full control effect; nearly all actives have a fitted effect of over 50% in size
How it was run: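 Cytotoxicity read as ATP-dependent luminescence (CellTiter-Glo, 30 min room temperature) after 24 h compound treatment at 37 C. LYMP2-026 lymphoblastoid line seeded at 2500 cells/well; AC50 derived by standard Hill equation.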

[17] = Cell Viability - LYMP1-002 - Assay at 24 hr (AID 993); also: % is scaled to controls: 0 for no effect and ±100 for the full control effect
How it was run: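 qHTS cytotoxicity at 24 h: CellTiter-Glo ATP luminescence in lymphoblastoid line LYMP1-002 incubated with compound at 37 °C. Concentration-response modeled with the Hill equation for AC50; tetraoctylammonium bromide served as positive control.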

[18] = Cell Viability - LYMP1-002 - Assay at 40 hr (AID 994); also: nearly all actives have a fitted effect of over 60% in size; also: potency is read from the fitted curve at half-maximal effect
How it was run: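 Cytotoxicity was read as loss of cellular ATP (CellTiter-Glo luminescence) after 40 hr compound exposure at 37 C of 2500 LYMP1-002 lymphoblastoid cells per well. Concentration-response data were fitted with the standard Hill equation to give AC50.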

[19] = qHTS Assay for Modulators of Human Peripheral Myelin Protein 22 (PMP22) Expression/Activity (AID 1967; active = well fitted curve in the direction sought with a large enough effect in the signal ratio; the % refers to the signal ratio;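 also: 0% = untreated cells and 100% end not stated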)
How it was run: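 Quantitative HTS in a mouse Schwann cell line expressing dual click beetle luciferases: Pmp22 promoter (green) and control EF-alpha promoter (red). After 24h treatment, corrected green/red signal ratio gave %Activity relative to untreated cells.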

[20] = measured here: cell count channel max response
[21] = measured here: lipid channel max response

Cc1cnc(C(=O)NCCc2ccc(S(=O)(=O)NC(=O)NC3CCCCC3)cc2)cn1
-0.601% and 30.7%: max response [3, 20]
inactive: outcome [1] | outcome [2] | activity change, negative = inhibition ([3]; at 25.7 µM (top of the series)) 1.51% | activity change, negative = inhibition ([3]; at 57.5 µM (top of the series)) 0.481% | Potency [4] | Potency [5] | Potency [6] | Potency [7] | Potency [8] | Potency [9] | Potency [10] | Potency [11]
0.0944% and 30.2%: max response [3, 21]

C[C@](N)(Cc1ccc(O)c(O)c1)C(=O)O
active: Potency [4] 7.94 µM
inactive: outcome [1] | outcome [2] | activity change, negative = inhibition ([3]; at 57.5 µM (top of the series)) 1.88% | Potency [5] | Potency [6] | Potency [7] | Potency [9] | Potency [10] | Potency [11]
42%: max response [3, 21]
48.1%: max response [3, 20]

Cc1cc(C(C)(C)C)c(O)c(C)c1CC1=NCCN1
inactive: outcome [1] | outcome [2] | activity change, negative = inhibition ([3]; at 25.7 µM (top of the series)) -3.48% | activity change, negative = inhibition ([3]; at 57.5 µM (top of the series)) -2.77% and 10.3% | Potency [4] | Potency [5] | Potency [6]
active: Potency [12] 12.6 µM
-16% and -15.4% and 53.3%: max response [3, 21]
-11.5% and -13.2% and 34.1%: max response [3, 20]

COC(=O)Nc1nc2ccc(C(=O)c3cccs3)cc2[nH]1
inactive: outcome [1] | outcome [2] | activity change, negative = inhibition ([3]; at 25.7 µM (top of the series)) -7.22% | activity change, negative = inhibition ([3]; at 57.5 µM (top of the series)) 1.19% | Potency [4] | Potency [5] | Potency [6]
-12.3% and 9.44%: max response [3, 21]
-4.31% and 9.27%: max response [3, 20]

NC12CC3CC(CC(C3)C1)C2
inactive: outcome [1] | outcome [2] | activity change, negative = inhibition ([3]; at 25.7 µM (top of the series)) -3.08% | activity change, negative = inhibition ([3]; at 57.5 µM (top of the series)) 3.74% and -0.728% | Potency [4] | Potency [5] | Potency [6] | Potency [9] | Potency [10] | Potency [11]
-3.12% and 9.04% and -45.9%: max response [3, 21]
active: Potency [8] 11.2 µM | Potency [12] 6.31 µM
0.387% and 4.41% and -44.8%: max response [3, 20]

NC(=O)OCC(COC(N)=O)c1ccccc1
-0.783%: max response [3, 20]
inactive: outcome [1] | outcome [2] | activity change, negative = inhibition ([3]; at 57.5 µM (top of the series)) -4.42% | Potency [4] | Potency [5] | Potency [6] | Potency [7] | Potency [8] | Potency [9] | Potency [10] | Potency [12] | Potency [11]
-3.41%: max response [3, 21]

CN1CCN2c3ccccc3Cc3ccccc3C2C1 (stereo not given)
10.4%: max response [3, 21]
inactive: activity change, negative = inhibition ([3]; at 57.5 µM (top of the series)) 3.41% | Potency [4] | Potency [5] | Potency [6]
active: Potency [7] 10 µM | Potency [8] 12.6 µM | Potency [12] 5.62 µM | Potency [11] 12.6 µM
10.1%: max response [3, 20]

CCC1(C)CC(=O)NC1=O (stereo not given)
inactive: activity change, negative = inhibition ([3]; at 57.5 µM (top of the series)) 5.33% and 1.46% | Potency [4] | Potency [5] | Potency [6] | Potency [7] | Potency [8] | Potency [9] | Potency [10] | Potency [13] | Potency [12] | Potency [11]
13.5% and 40.9%: max response [3, 20]
22.9% and 41%: max response [3, 21]

NC(=O)NO
inactive: outcome [1] | outcome [2] | activity change, negative = inhibition ([3]; at 57.5 µM (top of the series)) 7.16% | Potency [4] | Potency [5] | Potency [6] | Potency [7] | Potency [8] | Potency [9] | Potency [10] | Potency [12] | Potency [11]
26.4%: max response [3, 21]
21%: max response [3, 20]

OCCN1CCN(CCCN2c3ccccc3Sc3ccc(C(F)(F)F)cc32)CC1
-9.92% and 24.4% and 4.08%: max response [3, 20]
-13.1% and 36.3% and -0.526%: max response [3, 21]
inactive: outcome [1] | outcome [2] | activity change, negative = inhibition ([3]; at 25.7 µM (top of the series)) -3.93% | activity change, negative = inhibition ([3]; at 57.5 µM (top of the series)) 8.5% and -2.13% | Potency [4] | Potency [5]

Cn1c(=O)c2c(ncn2C)n(C)c1=O
6.09% and -15.3%: max response [3, 20]
inactive: outcome [14] | outcome [15] | outcome [16] | outcome [1] | outcome [17] | Potency [18] | outcome [2] | activity change, negative = inhibition ([3]; at 57.5 µM (top of the series)) 9.95% and -17.6% | Potency [4] | Potency [5] | Potency [6] | Potency [7] | Potency [8] | Potency [9] | Potency [10] | Potency [13] | Potency [12] | Potency [11]
17.2% and -15.6%: max response [3, 21]

NS(=O)(=O)c1cc2c(cc1Cl)NCNS2(=O)=O
-4.41% and 24.1%: max response [3, 21]
-3.42% and 12.6%: max response [3, 20]
inactive: outcome [14] | outcome [15] | outcome [16] | outcome [1] | outcome [17] | Potency [18] | outcome [2] | activity change, negative = inhibition ([3]; at 25.7 µM (top of the series)) 0.69% | activity change, negative = inhibition ([3]; at 57.5 µM (top of the series)) 7.4% | Potency [5] | Potency [6] | Potency [7] | Potency [9] | Potency [10] | Potency [11]

CC(C)Cc1ccc(C(C)C(=O)O)cc1 (stereo not given)
inactive: outcome [1] | outcome [2] | Potency [4] | Potency [5] | Potency [8] | Potency [9] | Potency [10] | Potency [13] | Potency [12] | Potency [11]

O=c1[nH]cc(F)c(=O)[nH]1
12.8% and 58.3%: max response [3, 21]
3.09% and 58.9%: max response [3, 20]
inactive: outcome [15] | outcome [16] | outcome [1] | outcome [17] | outcome [2] | activity change, negative = inhibition ([3]; at 57.5 µM (top of the series)) 6.92% and -0.382% | Potency [4] | Potency [5]

CN(C)C(=O)C(CCN1CCC(O)(c2ccc(Cl)cc2)CC1)(c1ccccc1)c1ccccc1
inactive: outcome [1] | outcome [2] | Potency [4] | Potency [5]

Cc1cn([C@H]2C[C@H](N=[N+]=[N-])[C@@H](CO)O2)c(=O)[nH]c1=O
inactive: outcome [14] | outcome [15] | outcome [16] | outcome [17] | Potency [18]

OCCN(CCO)c1nc(N2CCCCC2)c2nc(N(CCO)CCO)nc(N3CCCCC3)c2n1
inactive: outcome [2] | activity change, negative = inhibition ([3]; at 25.7 µM (top of the series)) -0.0376% | Potency [6]
-17.7%: max response [3, 21]
active: Potency [7] 2 µM | Potency [8] 2.82 µM | Potency [9] 3.98 µM | Potency [10] 7.94 µM | Potency [12] 2.82 µM | Potency [11] 3.55 µM
-18.6%: max response [3, 20]

COc1cc2c(c(OC)c1OC)-c1ccc(OC)c(=O)cc1[C@@H](NC(C)=O)CC2
active: Potency [18] 0.0316 µM
inactive: outcome [1] | outcome [2] | Potency [4] | Potency [5] | Potency [19]

O=C(C1CCCCC1)N1CC(=O)N2CCc3ccccc3C2C1 (stereo not given)
inactive: outcome [1] | outcome [2] | activity change, negative = inhibition ([3]; at 57.5 µM (top of the series)) 2.76% | Potency [4] | Potency [5] | Potency [6]
active: Potency [12] 12.6 µM
-16.6%: max response [3, 21]
-17.9%: max response [3, 20]
